Bioassay records: PubChem, National Center for Advancing Translational Sciences (NCATS)
ELG1 genotox = qHTS screen for small molecules that induce genotoxicity in human embryonic kidney (HEK293T) cells expressing luciferase-tagged ELG1. HEK293T ELG1-luciferase reporter, luminescence, 16 h. Potency, µM (doses to about 46 µM), for inactives: top-dose activity change, positive = activation, most hits filed as activators. actives 1.3% (n = 330,000). AID 504466, 2011; also: % of control where 0% means no effect; nearly all actives have a fitted effect of over 60% in size
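Luminescence read-out: rising ELG1-luciferase signal, reflecting elevated ELG1 protein under genetic stress, flags genotoxic compounds. Cells were treated for 16 hr at 37 °C before ONE-Glo detection.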
Rab9 prom act = qHTS Assay for Rab9 Promoter Activators; Huh7 Rab9 promoter-luciferase reporter, luminescence, 24 h; Potency, µM (series often up to 9.22 µM), for the others: at the top dose activation, negative = inhibition, actives largely listed as activators; AID 485297, 2010; actives 2.8% (n = 320,000); also: % of control where 0% means no effect; nearly all actives have a fitted effect of over 60% in size
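Luminescence from Amplite-detected luciferase (10 minutes, ambient) reports Rab9 promoter activation. Before that, stable Rab9-luciferase Huh7 cells (1500/well, reduced-serum OP-MEM I plus 10% FBS) were exposed to compound for 24 hours at 37C.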
SMN2 splice up = qHTS Assay for Enhancers of SMN2 Splice Variant Expression. Potency, µM (doses to about 46.1 µM), for inactives: at the top dose activity change, positive = activation, hits mostly activators. HEK293 SMN2-luciferase splicing reporter, luminescence, 30-36 h. actives 2.8% (n = 210,000); also: % of control where 0% means no effect; nearly all actives have a fitted effect of over 55% in size
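HEK293 cells carry an SMN2 minigene-luciferase reporter in which exon 7 inclusion puts luciferase in frame. Cells were seeded at 2000 cells/well, attached for 10-12 hours, then exposed to compounds for 30-36 hours at 37C before ONE-Glo luminescence.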
FLuc counter = qHTS profiling assay for firefly luciferase inhibitor/activator using purifed enzyme and Km concentrations of substrates (counterscreen for miR-21 project); purified FLuc, Km substrates, luminescence inhibition; actives 6.9% (n = 360,000); Potency, µM (top dose mostly 57.5 µM), without a hit: at the top dose activity change, negative = inhibition, actives largely listed as inhibitors;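 also: plate controls were vehicle for no effect and reference inhibitor for full effect; nearly all actives have a fitted effect of over 55% in size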
Target sequence (P08659 whole entry, looked up): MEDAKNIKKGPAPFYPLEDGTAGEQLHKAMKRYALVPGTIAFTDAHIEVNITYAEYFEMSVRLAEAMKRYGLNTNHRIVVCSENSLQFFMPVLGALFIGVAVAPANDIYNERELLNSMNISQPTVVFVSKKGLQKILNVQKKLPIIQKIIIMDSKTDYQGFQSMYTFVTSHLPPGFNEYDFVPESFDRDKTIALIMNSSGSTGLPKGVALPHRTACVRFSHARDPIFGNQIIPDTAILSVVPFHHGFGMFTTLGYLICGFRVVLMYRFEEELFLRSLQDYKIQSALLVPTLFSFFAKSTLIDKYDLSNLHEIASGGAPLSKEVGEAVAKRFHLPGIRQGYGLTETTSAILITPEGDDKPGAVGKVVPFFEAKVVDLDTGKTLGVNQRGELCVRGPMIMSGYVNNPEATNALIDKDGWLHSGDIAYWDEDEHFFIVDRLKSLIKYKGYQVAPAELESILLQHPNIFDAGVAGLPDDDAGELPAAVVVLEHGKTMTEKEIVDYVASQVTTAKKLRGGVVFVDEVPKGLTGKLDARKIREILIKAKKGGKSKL
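Biochemical qHTS of compounds, final roughly 60 µM downward over six points, against 10 nM purified firefly luciferase using Km concentrations of substrates (10 uM D-luciferin, 10 uM ATP) in Tris acetate pH 7.5 buffer; luminescence output.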
NPC1 promoter act = qHTS Assay for NPC1 Promoter Activators. Huh7 NPC1 promoter luciferase reporter, 24 h. actives 2.4% (n = 320,000). Potency, µM (doses to about 9.22 µM), without a hit: at the top dose activation, most hits filed as activators; also: % of control where 0% means no effect; nearly all actives have a fitted effect of over 60% in size
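Huh7 cells stably carrying NPC1 promoter–luciferase, plated in Opti-MEM with 10% FBS for 2 h, were exposed to compound in DMSO for 24 h at 37 °C; luciferase reagent was added for 10 min and luminescence read.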
p53 reactivation = qHTS assay for re-activators of p53 using a Luc reporter | H1299 p53-A138V BP100-luciferase reporter, luminescence, 24 h | Potency, µM (titrated, usually from 92.2 µM), for the others: top-dose activity change, positive = activation, hits mostly activators | actives 0.063% (n = 320,000) | AID 504706, 2011; also: % of control where 0% means no effect; nearly all actives have a fitted effect of over 45% in size
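p53-null H1299 cells stably carrying temperature-sensitive p53-A138V and a BP100-luciferase reporter were pinned with compounds (4-point, 1:5 series) and held 24 hrs at 37 deg C. Luminescence was read 10 min after detection reagent.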
Active calls of the source: *; ? = inconclusive; nt = not tested or not shown; [ ] = dose if it differs, or a comment. Hits are enriched below; roughly 7.4% of the tested compounds scored in any of these assays. Calls follow the shape of the dose curve; as a rule, active = well fitted curve in the direction sought with a large enough effect; inconclusive = small, poorly fitted or top-dose-only effect, or another doubt; inactive = no such curve, though single readings can be large; an effect the other way counts as inactive or inconclusive. Potency is read from the fitted curve at half-maximal effect.

SMILES	ELG1 genotox	Rab9 prom act	SMN2 splice up	FLuc counter	NPC1 promoter act	p53 reactivation
O=C1c2ccccc2C(=O)N1CCOCCN1C(=O)c2ccccc2C1=O	-14%	1%	-9%	-1%	6%	4%
CCOC(CNC(=O)c1ccc2nc(N3CCC(C)CC3)sc2c1)OCC	?	?	-52%	17µM*	?	5%
Cc1cn2c(=O)cc(COC(=O)c3cccc(NC(=O)c4ccccc4Cl)c3)nc2s1	nt	nt	nt	3%	nt	nt
CCC(C)C(NC(=O)c1ccccc1NC(=O)c1ccccc1)C(=O)O (stereo not given)	-2%	0%	nt	3%	-2%	8%
CN(C)c1nc(NCc2ccccc2)nc(N/N=C/c2ccc(Br)cc2)n1	7%	-16%	3%	-1%	-2%	-6%
CSCCC(=O)N1CCC(n2nccc2NC(=O)c2ccc3c(c2)OCO3)CC1	?	4µM*	nt	12µM*	2.8µM*	?
CCOC(=O)c1cc(NC(=O)COC)ccc1O	1%	-5%	nt	1%	-4%	-3%
Cc1c(Cl)cccc1NC(=O)CN1C(=O)CSc2ccc(S(=O)(=O)N3CCCC3)cc21	nt	nt	nt	-11%	nt	nt
Cc1ccc(C(=O)NC(=S)NCc2ccco2)cc1	8%	29%	14%	?	20%	2%
CN1CCN(C(=O)c2ccc(-c3cccs3)s2)CC1	?	2.2µM*	nt	11µM*	1.8µM*	4%
CCN(CC(=O)Nc1ccc2c(c1)OCCO2)C(=O)c1ccc(Cl)cc1Cl	?	1.4µM*	nt	7.6µM*	4µM*	?
COc1ccc(/C=C2\CCC(C3CCCC3)C2=O)cc1Cn1cccn1 (stereo not given)	12%	-4%	-23%	?	-1%	15%
O=C(O)c1ccc(COc2ccc3c(c2)CCC3)cc1	9%	?	nt	5.4µM*	?	-10%
Cc1cccc(C)c1N=Cc1c(O)n(-c2nccs2)c(=O)c2ccccc12	-5%	-10%	-5%	0%	0%	-21%
CCc1cccc(CC)c1NC(=O)CCS(=O)(=O)c1ccc2c(c1)CCN2C(C)=O	nt	nt	1%	-3%	nt	nt
N/C(=N\OC(=O)CCC1CCCCC1)c1cccnc1	10%	-4%	17%	19µM*	11%	1%
COc1cccc(NC(=O)CC(=O)c2ccc([N+](=O)[O-])cc2)c1	8%	3%[1.84 µM]	nt	2.1µM*	?	17%
COc1ccccc1-c1nnc(SCC(=O)O)n1-c1ccccc1	-1%	-7%	-6%	?	0%	2%
O=C(Nc1cccc(F)c1)N1CC[C@@]2(CCCN(S(=O)(=O)c3ccccc3)C2)C1	nt	nt	-13%	nt	nt	nt
CCNC(=S)NNC(=O)c1cc(-c2cccc(OCC)c2)nc2ccccc12	?	17%	16%	1.3µM*	12%	29%
CCCN(CC(=O)Nc1ccccc1C)C(=O)C1CCN(C(=O)Nc2ccccc2)CC1	1%	-9%	nt	-1%	2%	7%
N#Cc1ccccc1OCCN1C(=O)c2ccccc2C1=O	13µM*	29%	nt	?	26%	?
COc1ccc(-n2nnc(-c3nc(-c4cccs4)no3)c2N)cc1	nt	nt	nt	-6%	nt	nt
COc1cc(/C=N/NC(=O)c2cc(-c3ccccc3)sc2N)cc(OC)c1OC	-8%	0%	nt	4.8µM*	6%	-3%
Cn1c(=O)c(C=Nc2ccccc2)c(O)c2ccccc21	0%	0%	nt	4.3µM*	-4%	-1%
SMILES	ELG1 genotox	Rab9 prom act	SMN2 splice up	FLuc counter	NPC1 promoter act	p53 reactivation
CCOC(=O)c1cnc(-c2ccccc2)nc1N	3.3µM*	2µM*	7.1µM*	9.5µM*	2.8µM*	?
COc1ccc(-c2coc3cc(OC4OC(CO)C(O)C(O)C4O)ccc3c2=O)cc1 (stereo not given)	8.2µM*	1.6µM*	nt	11µM*	1.6µM*	?
COc1ccc(-c2nc3ccc([N+](=O)[O-])cc3[nH]2)cc1	?	1.1µM*	1µM*	1.5µM*	1.6µM*	nt
CCC(=O)CCC(=O)c1ccc2ccccc2c1	?	?	14µM*	15µM*	?	?
C=CCNC(=O)c1cc(-c2ccc3c(c2)OCO3)on1	?	0.56µM*	nt	2.1µM*	0.45µM*	16%
Cc1ccc(NC(=S)NCCc2ccccc2)nc1	?	?	25µM*	17µM*	27%	6%
CCn1c(=O)n(CC)c2cc(N3CCCCC3)c(NC(=O)Nc3cc(Cl)ccc3OC)cc21	nt	nt	nt	-5%	nt	nt
c1ccc(-c2cn3c4c(sc3n2)CCCC4)cc1	0.082µM*	0.5µM*	?	0.15µM*	0.45µM*	nt
COc1ccc(CCNC(=O)CSc2cn(CCNC(=O)c3ccc(OC)c(OC)c3)c3ccccc23)cc1OC	nt	nt	-23%	-1%	nt	nt
CC(=O)Nc1ccc(NC(=O)c2nc(-c3ccccc3)oc2C)cc1	-3%	0%	15%	?	-3%	0%
O=C(O)COc1ccc(NC(=O)c2ccco2)cc1	4%	19%	5%	?	1%	13%
Clc1ccc(SCc2nc3ccccc3[nH]2)cc1	-3%	?	11%	9.5µM*	?	16%
Cc1ccc(-n2ncc3c(N4CCCC(C)C4)ncnc32)c(C)c1 (stereo not given)	?	2µM*	nt	7.6µM*	3.2µM*	15%
CCOC(=O)Cc1csc(NC(=O)CSc2ncnc3c2cnn3-c2ccc(OC)cc2)n1	-17%	18%	-19%	8.5µM*	-3%	21%
COc1ccccc1-c1ccc(SCc2ccc(C)cc2)nn1	9%	9%	-2%	15µM*	5%	7%
CC(C)(C)c1ccc(SCCc2cccnc2)cc1	?	3.5µM*	nt	5.4µM*	2µM*	21%
O=C(/C=C/c1ccccc1)Nc1sc2c(c1C(=O)O)CCC2	-1%	?	nt	17µM*	?	22%
CC(C)NC(=O)N1CCCC2(CCN(C(=O)c3cc(C(F)(F)F)cc(C(F)(F)F)c3)CC2)C1	nt	nt	-7%	nt	nt	nt
Cc1cc(-c2ccccc2)nc(SCc2ccc(C(=O)O)cc2)n1	6%	-2%	nt	?	-3%	4%
